Results with a measured potency or affinity are listed apart. Results filed as inconclusive are left out. Active and inactive are the calls of the source. Unless noted, how the calls were made is not given here.
Legend:
[1] = RMG-1 ovarian cancer cell viability loss – cherry-pick, dose response (AID 687029;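 active means signal drop whose fitted half-maximal concentration is at most twice the top valid dose, in every test run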;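 further: cells exposed to compound for 96 hours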)
[2] = IOSE-T80 viability loss, PAX8-independent line – cell-based, cherry-pick, selectivity assay for PAX8 inhibitor project, dose response (AID 687032;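 active means fitted half-maximal concentration for viability loss no higher than twice the top valid dose, in every repeat run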;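 further: cells exposed to compound for 96 h before reading; 0% = neutral control wells and -100% = 2 µM mitoxantrone kill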)
[3] = CMV-driven luciferase expression suppression in HEK293 – cell-based, luminescence, dry powder, counter-screen for Pax8 inhibitor project, dose response (AID 743020;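 active means signal-lowering compounds whose fitted half-maximal concentration is at or below twice the top tested dose in every run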;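 further: HEK293 cells stably expressing the CMV luciferase reporter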)
[4] = general cell-killing toxicity readout – plate reader, dry powder samples, cytotoxicity control for PAX8 inhibitor project, dose response (AID 743021)
[5] = IGROV1 cell killing – plate reader, dry powder samples, PAX8 inhibitor project, dose response (AID 743043);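 further: more negative means fewer viable cells or more cytotoxicity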
[6] = toxicity toward immortalized ovarian surface epithelium – cell-based, plate reader, dry powder samples, cytotoxicity control for PAX8 inhibitor project, dose response (AID 743045);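 further: 0% = neutral control median and -100% = positive control median; more negative values mean more cell killing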
[7] = OVCAR-3 cell viability loss – plate reader, dry powder samples, PAX8 inhibitor project, dose response (AID 743044); settings: max activity: at 35 µM, active compounds read low unless noted
[8] = OVCAR8 cell viability loss – plate reader, dry powder samples, PAX8 project, dose response (AID 743197)
[9] = A2780 cell killing – plate reader, dry powder samples, cytotoxicity control, dose response (AID 743046);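 further: 0% = neutral control wells and -100% = cytotoxic reference compound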
[10] = A549 cell cytotoxicity, dose response, cytotoxicity control, plate reader, cherry-pick, antagonist series (AID 743412);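 further: 0% = neutral control wells and -100% = positive control wells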
[11] = toxicity toward HepG2 liver cells – cell-based, plate reader, cherry-pick, antagonist series, cytotoxicity control, dose response (AID 743416);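 further: 0% = neutral control wells and -100% = positive control wells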

Measured: max activity

C[C@@H]1CN([C@@H](C)CO)S(=O)(=O)c2ccc(C#Cc3ccccc3F)cc2O[C@@H]1CN(C)C(=O)c1ccc2c(c1)OCO2
inactive: [1] | [2] | [3] | [4] | [5] | [6]

C[C@@H]1CN([C@H](C)CO)C(=O)c2cc(NS(=O)(=O)c3ccc(Cl)cc3)ccc2O[C@@H](C)CCCCO[C@H]1CN(C)C(=O)C1CCCCC1
inactive: [1] | [2] | [3] | [4] | [5] | [7] -15.5% [at 0.56 µM, active compounds read low] | [6] | [8]

C[C@H]1CCCCO[C@H](CN(C)S(=O)(=O)c2ccc(Cl)cc2)[C@@H](C)CN([C@@H](C)CO)C(=O)c2cc(NS(=O)(=O)c3ccc(F)cc3)ccc2O1
inactive: [1] | [2] | [3] | [4] | [5] | [7] -9.44% [at 4.2 µM, active compounds read low] | [6] | [8]

COc1cccc(S(=O)(=O)N2CC[C@@H]3[C@H](CO)Nc4ccc(C5=CCCCC5)cc4[C@@H]32)c1
inactive: [1] | [2] | [3] | [4] | [5] | [7] 12.1% [at 0.5 µM, active compounds read low] | [6] | [8]

N#C[C@H]1[C@H](c2ccc(C#CC3CCCCC3)cc2)[C@H](CO)N1C(=O)Nc1ccc(F)cc1
inactive: [1] | [2] | [3] | [4] | [5] | [7] -34% [at 0.5 µM, active compounds read low] | [6] | [8]

O=C(C[C@H]1CC[C@H]2[C@@H](COC[C@@H](O)CN2Cc2ccc(F)cc2)O1)NCc1ccccc1Cl
inactive: [1] | [2] | [3] | [4] | [5] | [7] -7.1% | [6] | [9] | [8]

C[C@@H]1CN([C@H](C)CO)C(=O)c2cc(NS(=O)(=O)c3ccc(F)cc3)ccc2O[C@@H](C)CCCCO[C@H]1CN(C)Cc1ccccc1
inactive: [1] | [2] | [3] | [4] | [5] | [7] 22.1% [at 1 µM, active compounds read low] | [6] | [8]

O=C(Nc1ccc(F)cc1)N1CCCCN2[C@@H](CO)[C@@H](c3ccc(-c4cccc(F)c4)cc3)[C@@H]2C1
inactive: [1] | [2] | [3] | [4] | [5] | [7] -20% | [6] | [8]

C[C@@H]1CN([C@@H](C)CO)C(=O)Cc2cc(NC(=O)C3CC3)ccc2O[C@H]1CN(C)Cc1ccc(-c2ccccc2)cc1
inactive: [1] | [2] | [3] | [4] | [5] | [7] 11.5% [at 0.26 µM, active compounds read low] | [6] | [9] | [8]

C[C@H](CO)N1C[C@H](C)[C@H](CN(C)Cc2ccc(Cl)c(Cl)c2)OCCCC[C@H](C)Oc2ccc(NC(=O)Nc3ccccc3)cc2C1=O
inactive: [1] | [2] | [3] | [4] | [5] | [7] -25.9% [at 0.26 µM, active compounds read low] | [6] | [8]

C[C@H]1CN([C@@H](C)CO)C(=O)Cc2cc(NC(=O)Nc3ccc(C(F)(F)F)cc3)ccc2O[C@H]1CN(C)C(=O)Nc1ccc(C(F)(F)F)cc1
inactive: [1] | [2] | [3] | [4] | [5] | [7] 24.3% [at 0.56 µM, active compounds read low] | [6] | [8]

CNC[C@@H]1Oc2cc(C#CC3CCCCC3)ccc2S(=O)(=O)N([C@@H](C)CO)C[C@@H]1C
inactive: [1] | [2] | [3] | [4] | [5] | [7] 17.9% [at 0.26 µM, active compounds read low] | [6] | [9] | [8]

C[C@@H]1CN([C@H](C)CO)C(=O)c2c(c3ccccc3n2C)-c2ccccc2CO[C@H]1CN(C)S(=O)(=O)c1cccc(F)c1
inactive: [1] | [2] | [3] | [4] | [5] | [7] -15.8% [at 0.26 µM, active compounds read low] | [6] | [8]

O=C(C1CCC1)N1CC(=O)N2[C@H](C1)[C@H](c1ccc(C#Cc3cccc(F)c3)cc1)[C@@H]2CO
inactive: [1] | [2] | [3] | [4] | [5] | [6]

C[C@@H]1CCCCO[C@@H](CN(C)Cc2ccc(Cl)c(Cl)c2)[C@H](C)CN([C@@H](C)CO)C(=O)c2cc(NC(=O)Nc3ccccc3)ccc2O1
inactive: [1] | [2] | [3] | [4] | [5] | [7] 10.2% [at 16 µM, active compounds read low] | [6] | [8]

C[C@@H]1CN([C@H](C)CO)C(=O)c2cc(NC(=O)Nc3ccc(F)cc3)ccc2O[C@@H](C)CCCCO[C@H]1CN(C)S(=O)(=O)c1ccc(F)cc1
inactive: [1] | [2] | [3] | [4] | [5] | [7] -9.65% [at 0.5 µM, active compounds read low] | [6] | [8]

Cc1noc(C)c1S(=O)(=O)Nc1ccc2c(c1)C(=O)N([C@@H](C)CO)C[C@H](C)[C@H](CN(C)C(=O)Nc1ccc(C(F)(F)F)cc1)OCCCC[C@H](C)O2
inactive: [1] | [2] | [3] | [4] | [5] | [7] -38.6% | [6] | [8]

O=C(CN1C(=O)c2ccccc2S1(=O)=O)c1ccccc1Cl
inactive: [1] | [2] | [3] | [4] | [5] | [7] | [6] | [9] | [10] | [11]

C[C@@H]1CN([C@@H](C)CO)C(=O)Cc2cc(NC(=O)Nc3ccc(C(F)(F)F)cc3)ccc2O[C@H]1CN(C)S(=O)(=O)c1ccc(F)cc1
inactive: [1] | [2] | [3] | [4] | [5] | [7] 16.6% [at 1 µM, active compounds read low] | [6] | [9] | [8]

CC(C)CC#Cc1ccc([C@@H]2[C@@H](CO)N3CCCCN(S(=O)(=O)c4ccc(F)cc4)C[C@H]23)cc1
inactive: [1] | [2] | [3] | [4] | [5] | [7] 15.4% [at 16 µM, active compounds read low] | [6] | [8]

Cc1noc(C)c1NC(=O)Nc1cccc2c1O[C@H](CN(C)Cc1ccc(C(F)(F)F)cc1)[C@H](C)CN([C@@H](C)CO)C2=O
inactive: [1] | [2] | [3] | [4] | [5] | [7] -18.3% | [6] | [8]

C[C@@H]1CCCCO[C@H](CN(C)C(=O)C2CCCCC2)[C@H](C)CN([C@@H](C)CO)C(=O)c2cc(NS(=O)(=O)c3ccc(Cl)cc3)ccc2O1
inactive: [1] | [2] | [3] | [4] | [5] | [6]

C[C@@H]1CCCCO[C@H](CN(C)Cc2ccc(C(F)(F)F)cc2)[C@@H](C)CN([C@@H](C)CO)C(=O)c2cc(NS(=O)(=O)c3cccs3)ccc2O1
inactive: [1] | [2] | [3] | [4] | [5] | [7] -7.27% [at 0.5 µM, active compounds read low] | [6] | [9] | [8]

Cc1ccc(S(=O)(=O)Nc2ccc3c(c2)C(=O)N([C@@H](C)CO)C[C@@H](C)[C@H](CN(C)S(=O)(=O)c2ccc(Cl)cc2)OCCCC[C@@H](C)O3)cc1
inactive: [1] | [2] | [3] | [4] | [5] | [7] 20.2% [at 0.26 µM, active compounds read low] | [6] | [8]

Cc1ccc(S(=O)(=O)Nc2ccc3c(c2)C(=O)N([C@@H](C)CO)C[C@@H](C)[C@H](CN(C)Cc2ccc(Cl)c(Cl)c2)OCCCC[C@@H](C)O3)cc1
inactive: [1] | [2] | [3] | [4] | [5] | [7] -18.1% [at 4.2 µM, active compounds read low] | [6] | [9] | [8]

C[C@H](CO)N1C[C@H](C)[C@@H](CN(C)Cc2ccc(Cl)c(Cl)c2)OCCCC[C@H](C)Oc2ccc(NS(=O)(=O)c3ccccc3)cc2C1=O
inactive: [1] | [2] | [3] | [4] | [5] | [7] -29.2% [at 2.1 µM, active compounds read low] | [6] | [8]

C[C@@H]1CCCCO[C@@H](CN(C)C(=O)Nc2cccc3ccccc23)[C@H](C)CN([C@H](C)CO)C(=O)c2cc(NS(=O)(=O)c3ccc(Cl)cc3)ccc2O1
inactive: [1] | [2] | [3] | [4] | [5] | [6]

C[C@@H]1CCCCO[C@@H](CN(C)C(=O)C2CCCCC2)[C@H](C)CN([C@H](C)CO)C(=O)c2cc(NC(=O)Nc3ccc(F)cc3)ccc2O1
inactive: [1] | [2] | [3] | [4] | [5] | [7] -21.5% | [6] | [9] | [8]

N#Cc1cccc(-c2ccc3c(c2)[C@@H]2[C@@H](CCN2S(=O)(=O)c2ccc(F)cc2)[C@@H](CO)N3)c1
inactive: [1] | [2] | [3] | [4] | [5] | [7] 5.91% | [6] | [8]

C[C@@H]1CN([C@@H](C)CO)C(=O)c2cc(NC(=O)Nc3cccc4ccccc34)ccc2O[C@@H]1CN(C)Cc1ccc2c(c1)OCO2
inactive: [1] | [2] | [3] | [4] | [5] | [7] 8.89% | [6] | [8]

C[C@H]1CCCCO[C@@H](CN(C)Cc2ccc(C(F)(F)F)cc2)[C@@H](C)CN([C@@H](C)CO)C(=O)c2cc(NC(=O)Cc3ccccc3)ccc2O1
inactive: [1] | [2] | [3] | [4] | [5] | [6]
